Source: the supplement of paper PMC11732987, “Enantioselective OTUD7B fragment discovery through chemoproteomics screening and high-throughput optimisation” (Communications Chemistry, 2025)

Experiments:
Test in all cases: log2 ratio of Biotin-Ahx-Ub-VS probe labelling (fragment/DMSO); higher = less target engagement (more negative = stronger competition), active = hit call of the paper (q ≤ 0.05, log2 ratio ≤ -1)
Settings in all cases: compound concentration: 200 uM; treatment time: 3 h
[1] = biological target: USP9X (UniProt Q93008)
Outline: (§1)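 Labelled DUBs from HEK293T lysate were NeutrAvidin-enriched, digested with LysC and trypsin, and run by diaPASEF LC-MS/MS. Before that, each 495 µg sample in Tris/CHAPS/IGEPAL buffer with protease inhibitors was treated in triplicate with fragment at 200 µM or vehicle for 3 h, then with Biotin-Ahx-Ub-VS at 0.5 µM final for 1 h. Values are average log2 ratios of fragment over vehicle by unpaired t-test, based on global-median-normalised Spectronaut label-free quantities from proteins with ≥2 unique peptides.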

[2] = biological target: UniProt O00487
Outline: as §1

[3] = biological target: UniProt O00507
Outline: as §1

[4] = biological target: UniProt P51784
Outline: as §1

[5] = biological target: T1, UniProt Q5T2D3
T1 sequence (whole entry): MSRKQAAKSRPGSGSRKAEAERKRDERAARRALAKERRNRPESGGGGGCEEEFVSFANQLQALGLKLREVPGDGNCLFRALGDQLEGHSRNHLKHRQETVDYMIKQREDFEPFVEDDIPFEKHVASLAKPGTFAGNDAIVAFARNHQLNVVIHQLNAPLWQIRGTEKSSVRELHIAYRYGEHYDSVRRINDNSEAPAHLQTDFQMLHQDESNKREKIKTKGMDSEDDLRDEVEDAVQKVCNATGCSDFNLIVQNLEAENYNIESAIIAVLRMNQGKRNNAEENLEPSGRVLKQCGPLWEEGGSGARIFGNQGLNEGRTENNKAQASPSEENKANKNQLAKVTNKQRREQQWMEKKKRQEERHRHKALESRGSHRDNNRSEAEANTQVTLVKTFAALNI
Outline: as §1

[6] = biological target: T2, UniProt Q8TE49
T2 sequence (whole entry): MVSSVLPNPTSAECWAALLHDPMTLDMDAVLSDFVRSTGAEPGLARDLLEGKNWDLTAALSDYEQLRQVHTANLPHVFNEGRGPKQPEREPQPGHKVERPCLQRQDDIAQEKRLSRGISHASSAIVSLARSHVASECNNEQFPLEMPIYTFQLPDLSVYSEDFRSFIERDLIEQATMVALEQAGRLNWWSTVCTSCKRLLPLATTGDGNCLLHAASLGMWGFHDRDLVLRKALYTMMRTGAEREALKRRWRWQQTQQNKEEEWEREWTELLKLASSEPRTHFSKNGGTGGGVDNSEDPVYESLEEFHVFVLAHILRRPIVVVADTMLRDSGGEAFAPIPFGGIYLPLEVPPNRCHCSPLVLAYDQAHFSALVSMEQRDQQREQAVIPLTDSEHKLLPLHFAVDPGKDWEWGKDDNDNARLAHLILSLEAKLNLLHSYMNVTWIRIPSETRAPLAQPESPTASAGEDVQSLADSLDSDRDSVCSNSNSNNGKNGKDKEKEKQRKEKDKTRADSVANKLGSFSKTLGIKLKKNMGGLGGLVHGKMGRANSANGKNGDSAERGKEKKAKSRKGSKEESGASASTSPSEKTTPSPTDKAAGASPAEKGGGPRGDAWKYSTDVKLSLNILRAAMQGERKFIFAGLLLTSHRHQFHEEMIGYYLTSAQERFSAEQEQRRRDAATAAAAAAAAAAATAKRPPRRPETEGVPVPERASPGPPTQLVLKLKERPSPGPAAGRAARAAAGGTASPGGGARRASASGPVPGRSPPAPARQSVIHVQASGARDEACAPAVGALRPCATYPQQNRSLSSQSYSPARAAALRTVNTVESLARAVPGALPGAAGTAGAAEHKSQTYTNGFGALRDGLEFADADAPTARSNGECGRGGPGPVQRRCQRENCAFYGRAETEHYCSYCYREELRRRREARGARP
Outline: as §1

[7] = biological target: T3, UniProt Q9P2H5
T3 sequence (whole entry): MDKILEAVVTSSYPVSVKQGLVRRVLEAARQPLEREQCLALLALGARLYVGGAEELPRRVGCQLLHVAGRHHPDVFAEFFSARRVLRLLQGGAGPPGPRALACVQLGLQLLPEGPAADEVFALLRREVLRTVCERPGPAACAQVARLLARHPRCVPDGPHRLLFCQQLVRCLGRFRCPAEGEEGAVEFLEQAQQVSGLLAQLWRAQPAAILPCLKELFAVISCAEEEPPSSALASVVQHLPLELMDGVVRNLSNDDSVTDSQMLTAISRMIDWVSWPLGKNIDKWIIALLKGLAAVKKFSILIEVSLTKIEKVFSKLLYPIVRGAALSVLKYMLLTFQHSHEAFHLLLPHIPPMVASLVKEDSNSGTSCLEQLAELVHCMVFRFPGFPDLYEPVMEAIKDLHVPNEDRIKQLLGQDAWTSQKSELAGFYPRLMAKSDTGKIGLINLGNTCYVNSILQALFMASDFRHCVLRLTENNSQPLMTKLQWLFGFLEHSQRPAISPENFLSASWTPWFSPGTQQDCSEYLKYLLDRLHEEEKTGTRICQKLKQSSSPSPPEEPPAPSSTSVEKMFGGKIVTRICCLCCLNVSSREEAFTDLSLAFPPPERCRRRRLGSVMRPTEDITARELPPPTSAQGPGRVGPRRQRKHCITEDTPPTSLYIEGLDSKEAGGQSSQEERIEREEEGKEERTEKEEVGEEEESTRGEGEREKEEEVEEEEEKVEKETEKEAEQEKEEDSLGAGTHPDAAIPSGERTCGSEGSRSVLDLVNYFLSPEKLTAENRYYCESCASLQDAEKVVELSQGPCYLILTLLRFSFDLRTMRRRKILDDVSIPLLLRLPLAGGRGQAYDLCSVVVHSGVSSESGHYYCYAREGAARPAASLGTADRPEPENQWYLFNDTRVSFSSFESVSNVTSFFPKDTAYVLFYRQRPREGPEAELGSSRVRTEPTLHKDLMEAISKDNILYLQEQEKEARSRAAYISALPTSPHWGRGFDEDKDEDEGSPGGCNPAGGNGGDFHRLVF
Outline: as §1

[8] = biological target: T4, UniProt Q9UGI0
T4 sequence (whole entry): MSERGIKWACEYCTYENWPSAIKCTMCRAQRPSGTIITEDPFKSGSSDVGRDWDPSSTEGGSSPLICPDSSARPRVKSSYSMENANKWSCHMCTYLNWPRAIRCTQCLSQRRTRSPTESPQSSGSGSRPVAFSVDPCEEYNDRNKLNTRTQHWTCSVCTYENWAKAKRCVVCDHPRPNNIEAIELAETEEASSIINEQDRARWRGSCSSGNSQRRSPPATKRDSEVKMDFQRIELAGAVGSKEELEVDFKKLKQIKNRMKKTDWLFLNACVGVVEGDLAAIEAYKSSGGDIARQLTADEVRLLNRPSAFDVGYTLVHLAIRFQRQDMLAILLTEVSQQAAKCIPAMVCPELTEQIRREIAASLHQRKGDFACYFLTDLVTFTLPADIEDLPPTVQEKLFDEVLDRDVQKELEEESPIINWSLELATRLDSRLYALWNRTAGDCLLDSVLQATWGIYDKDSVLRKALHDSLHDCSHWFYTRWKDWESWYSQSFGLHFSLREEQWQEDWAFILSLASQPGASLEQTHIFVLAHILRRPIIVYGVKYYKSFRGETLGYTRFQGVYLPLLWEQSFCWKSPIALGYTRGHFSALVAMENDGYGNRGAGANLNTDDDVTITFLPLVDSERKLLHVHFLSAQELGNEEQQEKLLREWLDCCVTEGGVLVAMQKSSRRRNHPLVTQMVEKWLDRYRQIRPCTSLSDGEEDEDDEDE
Outline: as §1

[9] = biological target: T5, YOD1 (UniProt Q5VVQ6)
T5 sequence (whole entry): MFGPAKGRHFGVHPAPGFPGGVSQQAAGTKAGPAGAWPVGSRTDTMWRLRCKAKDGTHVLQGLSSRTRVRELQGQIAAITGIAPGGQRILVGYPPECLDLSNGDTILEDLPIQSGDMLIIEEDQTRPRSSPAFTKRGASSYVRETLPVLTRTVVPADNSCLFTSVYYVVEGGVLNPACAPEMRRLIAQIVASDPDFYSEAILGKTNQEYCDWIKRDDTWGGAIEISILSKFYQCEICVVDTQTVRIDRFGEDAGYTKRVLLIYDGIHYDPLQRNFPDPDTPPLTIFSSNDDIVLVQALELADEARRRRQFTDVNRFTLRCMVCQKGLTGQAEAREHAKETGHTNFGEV
Outline: as §1

Measured: log2 ratio of Biotin-Ahx-Ub-VS probe labelling

Sequence of UniProt P51784 (P51784 whole entry): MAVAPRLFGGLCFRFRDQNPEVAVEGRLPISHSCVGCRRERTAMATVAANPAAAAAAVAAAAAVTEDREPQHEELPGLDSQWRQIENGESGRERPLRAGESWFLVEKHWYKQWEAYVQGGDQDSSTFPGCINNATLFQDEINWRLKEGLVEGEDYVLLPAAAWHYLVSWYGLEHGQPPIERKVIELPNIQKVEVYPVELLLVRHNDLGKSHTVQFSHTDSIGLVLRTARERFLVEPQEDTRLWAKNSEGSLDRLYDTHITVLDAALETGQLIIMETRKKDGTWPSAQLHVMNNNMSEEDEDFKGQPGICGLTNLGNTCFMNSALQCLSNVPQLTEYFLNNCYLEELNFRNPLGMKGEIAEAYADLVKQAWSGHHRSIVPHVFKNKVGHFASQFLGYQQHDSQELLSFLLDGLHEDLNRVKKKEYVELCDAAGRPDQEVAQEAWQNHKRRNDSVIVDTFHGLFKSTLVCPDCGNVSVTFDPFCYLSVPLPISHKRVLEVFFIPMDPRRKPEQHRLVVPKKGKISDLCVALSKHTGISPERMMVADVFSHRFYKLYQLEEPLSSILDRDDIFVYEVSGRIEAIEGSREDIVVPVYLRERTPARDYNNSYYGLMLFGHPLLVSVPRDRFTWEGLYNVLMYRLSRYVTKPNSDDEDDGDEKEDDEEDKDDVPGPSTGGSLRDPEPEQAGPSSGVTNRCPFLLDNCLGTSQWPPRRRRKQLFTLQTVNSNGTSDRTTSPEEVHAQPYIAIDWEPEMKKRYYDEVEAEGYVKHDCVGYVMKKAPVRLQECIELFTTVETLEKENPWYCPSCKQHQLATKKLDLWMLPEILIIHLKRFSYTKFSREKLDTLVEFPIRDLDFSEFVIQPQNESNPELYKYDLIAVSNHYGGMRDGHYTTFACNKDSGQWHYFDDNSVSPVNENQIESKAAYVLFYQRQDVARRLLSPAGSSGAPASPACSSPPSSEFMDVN
Sequence of UniProt O00507 (O00507 whole entry): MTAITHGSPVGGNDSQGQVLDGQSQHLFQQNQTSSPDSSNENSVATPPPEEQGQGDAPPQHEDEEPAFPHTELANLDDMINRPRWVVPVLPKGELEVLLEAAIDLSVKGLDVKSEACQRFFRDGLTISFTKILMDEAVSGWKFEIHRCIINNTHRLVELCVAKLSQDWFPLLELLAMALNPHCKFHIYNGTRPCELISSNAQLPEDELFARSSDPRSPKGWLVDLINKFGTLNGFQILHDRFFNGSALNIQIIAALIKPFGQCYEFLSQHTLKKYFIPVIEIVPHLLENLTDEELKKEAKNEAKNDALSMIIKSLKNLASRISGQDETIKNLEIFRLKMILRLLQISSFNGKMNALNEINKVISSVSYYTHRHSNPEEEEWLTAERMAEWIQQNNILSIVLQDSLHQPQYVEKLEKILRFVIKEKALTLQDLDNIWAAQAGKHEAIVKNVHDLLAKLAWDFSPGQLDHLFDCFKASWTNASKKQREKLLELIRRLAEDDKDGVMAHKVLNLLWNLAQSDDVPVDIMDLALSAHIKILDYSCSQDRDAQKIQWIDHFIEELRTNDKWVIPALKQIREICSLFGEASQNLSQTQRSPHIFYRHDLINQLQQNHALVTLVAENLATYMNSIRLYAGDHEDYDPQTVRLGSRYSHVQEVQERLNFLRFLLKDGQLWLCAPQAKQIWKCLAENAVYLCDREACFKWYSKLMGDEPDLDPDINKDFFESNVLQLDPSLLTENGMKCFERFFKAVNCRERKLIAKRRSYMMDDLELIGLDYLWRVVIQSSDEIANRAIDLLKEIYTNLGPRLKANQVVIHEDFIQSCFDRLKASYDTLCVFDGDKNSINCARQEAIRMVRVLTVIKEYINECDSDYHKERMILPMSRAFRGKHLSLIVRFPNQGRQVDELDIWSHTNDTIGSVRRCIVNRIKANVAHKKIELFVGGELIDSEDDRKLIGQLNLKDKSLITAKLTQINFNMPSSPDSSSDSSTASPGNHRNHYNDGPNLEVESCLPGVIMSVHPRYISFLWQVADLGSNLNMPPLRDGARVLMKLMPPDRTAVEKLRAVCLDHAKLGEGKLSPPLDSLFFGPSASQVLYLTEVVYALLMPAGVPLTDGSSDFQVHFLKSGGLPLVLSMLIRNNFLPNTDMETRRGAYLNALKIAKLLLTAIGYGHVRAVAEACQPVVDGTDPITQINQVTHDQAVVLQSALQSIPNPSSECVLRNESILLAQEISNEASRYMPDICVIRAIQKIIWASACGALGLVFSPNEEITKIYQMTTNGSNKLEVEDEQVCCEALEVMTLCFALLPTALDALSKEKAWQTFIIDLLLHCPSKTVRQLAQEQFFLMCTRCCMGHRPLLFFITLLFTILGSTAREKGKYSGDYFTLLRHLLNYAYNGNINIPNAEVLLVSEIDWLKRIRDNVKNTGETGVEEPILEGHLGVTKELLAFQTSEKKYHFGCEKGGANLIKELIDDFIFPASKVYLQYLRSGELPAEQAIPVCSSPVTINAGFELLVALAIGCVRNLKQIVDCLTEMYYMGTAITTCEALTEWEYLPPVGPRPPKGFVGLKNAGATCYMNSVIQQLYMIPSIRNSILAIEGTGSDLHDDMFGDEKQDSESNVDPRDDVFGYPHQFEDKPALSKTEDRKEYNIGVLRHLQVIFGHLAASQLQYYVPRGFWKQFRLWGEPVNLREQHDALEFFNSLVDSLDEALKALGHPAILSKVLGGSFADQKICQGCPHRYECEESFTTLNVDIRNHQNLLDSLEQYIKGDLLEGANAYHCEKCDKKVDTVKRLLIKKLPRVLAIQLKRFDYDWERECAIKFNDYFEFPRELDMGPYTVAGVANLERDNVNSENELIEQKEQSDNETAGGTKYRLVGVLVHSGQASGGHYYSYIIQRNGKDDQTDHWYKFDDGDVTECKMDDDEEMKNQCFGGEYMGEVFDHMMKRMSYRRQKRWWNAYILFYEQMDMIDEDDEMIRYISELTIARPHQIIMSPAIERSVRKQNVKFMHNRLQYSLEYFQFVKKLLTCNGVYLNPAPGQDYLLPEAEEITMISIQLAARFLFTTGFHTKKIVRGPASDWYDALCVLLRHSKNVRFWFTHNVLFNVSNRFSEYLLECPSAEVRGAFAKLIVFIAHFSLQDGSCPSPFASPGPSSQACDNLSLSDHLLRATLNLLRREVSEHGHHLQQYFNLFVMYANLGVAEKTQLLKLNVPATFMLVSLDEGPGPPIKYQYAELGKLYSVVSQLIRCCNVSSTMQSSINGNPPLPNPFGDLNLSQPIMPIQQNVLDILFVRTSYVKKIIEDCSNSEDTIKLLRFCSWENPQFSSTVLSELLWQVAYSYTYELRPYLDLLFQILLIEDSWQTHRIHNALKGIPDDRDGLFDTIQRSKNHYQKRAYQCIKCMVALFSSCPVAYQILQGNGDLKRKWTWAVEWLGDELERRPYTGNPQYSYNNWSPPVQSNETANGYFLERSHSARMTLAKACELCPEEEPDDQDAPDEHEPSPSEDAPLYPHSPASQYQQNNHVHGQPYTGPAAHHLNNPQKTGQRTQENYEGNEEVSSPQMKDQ
Sequence of UniProt O00487 (O00487 whole entry): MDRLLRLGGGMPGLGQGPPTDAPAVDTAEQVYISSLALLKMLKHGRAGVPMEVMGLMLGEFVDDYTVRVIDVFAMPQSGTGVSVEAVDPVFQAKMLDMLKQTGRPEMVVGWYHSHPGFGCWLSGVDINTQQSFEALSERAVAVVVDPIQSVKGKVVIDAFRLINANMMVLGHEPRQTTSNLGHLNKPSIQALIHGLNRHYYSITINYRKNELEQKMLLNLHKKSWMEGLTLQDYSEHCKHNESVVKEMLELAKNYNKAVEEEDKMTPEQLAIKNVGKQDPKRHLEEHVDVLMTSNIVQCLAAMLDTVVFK

O=C(CCl)N1CCC(C(=O)N2CCCC2)CC1
inactive: [1] -0.0236 | [2] -0.108 | [3] -0.126 | [4] -0.2 | [5] -0.068 | [6] -0.199 | [7] -0.139 | [8] 0.0373 | [9] 0.122
